According to PubChem BioAssay AID463205 (Broad Institute, 2010):
Hit rate of the full screen: of about 2,400 compounds, about 20 (0.8%) were called active.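 How the source made its calls: active means AC50 no more than ten times the highest tested concentration, or full inhibition at every dose giving a flat fit (cut at about 30 µM in these data); inconclusive means flat fit with activity between 30% and 70%, or poor-quality invalid fit; inactive means AC50 more than ten times the top tested dose.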 The entries come from a sample that favours actives as a whole.

Test: inhibitors of ADP-Glo detection reagents, dose response, artefact control for GSK-3a inhibitor project, biochemical, luminescence, cell-free, homogeneous (AID 463205);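 further: kinase-free counter-screen against the ADP-Glo detection reagents only; potency is for inhibitors that reduce the luminescence signal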
Details: 5 uM ADP

AC50, active:
Cc1occc1C(=O)N/N=C/c1ccc(N(C)C)cc1 28.1 µM
CCn1c(C)nc2cc(-c3nc4n(n3)Cc3ccccc3-4)ccc21 24.3 µM
COc1ccc(C(=O)NNC(=O)c2ccccn2)cc1 14.9 µM

AC50, inactive:
COc1ccc2cc(C(=O)NCc3ccco3)c(=O)oc2c1 > 30 µM
COc1cccc(/C=N/n2nnnc2N)c1OCC#N > 30 µM
COC(=O)C1(C#N)C(c2ccccc2)C1(C(=O)OC)C(=O)OC (stereo not drawn) > 30 µM
O=C(CSc1nnc(-c2ccc(O)cc2)o1)Nc1ccccc1Br > 30 µM
CCOC(=O)c1cnc2c(Cl)c(Cl)ccc2c1N1CCN(C)CC1 > 30 µM
COc1ccc(-c2cn3cccnc3n2)cc1NC(=O)C(C)C > 30 µM
Cc1cc(C)c2[nH]c(O)c(N=Nc3ccc(C(=O)O)cc3)c2c1 > 30 µM
O=S(=O)(c1cccc(NC(=S)NCc2ccco2)c1)N1CCOCC1 > 30 µM
COc1cccc(/C=N/n2cncn2)c1OCC#N > 30 µM
CS(=O)(=O)Nc1ccc(-c2cc(/C=C3\SC(N)=NC3=O)c[nH]c2=O)cc1 > 30 µM
COc1ccc(NC(=O)CN(C)C2CCCCC2)c([N+](=O)[O-])c1 > 30 µM
COc1ccccc1NC(=O)CSc1nnc(-c2ccccc2)o1 > 30 µM
C=CC(=O)Nc1sc2c(c1C(N)=O)CCCC2 > 30 µM
COc1ccc(NC(=O)CSc2nnc(-c3cccc(O)c3)o2)cc1 > 30 µM
CC1=C(C(=O)OCc2ccccc2)C(c2cccc(Br)c2)NC(=O)N1 (stereo not drawn) > 30 µM
O=C(NCCCn1ccnc1)C(=O)NC1CCCCC1 > 30 µM
O=C1c2cnc3nc(SCc4ccccc4)nn3c2CC2c3ccccc3CCN12 (stereo not drawn) > 30 µM
CCOc1ccc(S(=O)(=O)Nc2cccc(C(=O)NCCCn3ccnc3)c2)cc1 > 30 µM
COc1ccc(C2C3(C#N)C(N)=NC(OC)(OC)C23C#N)cc1 (stereo not drawn) > 30 µM
COc1ccc(Cl)cc1Nc1nc(N)c2ccccc2n1 > 30 µM
COc1c2ccccc2nc2ccccc12 > 30 µM
CNC(=O)c1ccc(NC(=O)C2CCN(c3ncnc4sc(C)c(C)c34)CC2)cc1 > 30 µM
CC(=O)Nc1ccc(Nc2ncnc(N)c2[N+](=O)[O-])cc1 > 30 µM
CC(=O)c1cccc(NC(=S)NC(=O)CC(C)C)c1 > 30 µM
Cc1ccc(NC(=O)CSc2nnc(-c3ccncc3)o2)cc1 > 30 µM
CCOC(=O)c1sc(NC(=O)C2CC2)cc1C > 30 µM
N#Cc1sc2nc3c(c(-c4ccco4)c2c1N)CCCC3 > 30 µM
O=C(CSc1ccccn1)Nc1nc2ccc(Br)cc2s1 > 30 µM
CC(=O)Nc1sc2c(c1C(N)=O)CCCC2 > 30 µM
COc1ccccc1NC(=O)Nc1ccccc1Br > 30 µM
CCCOc1ccccc1NC(=O)Nc1ccccc1Cl > 30 µM
Cc1sc2ncnc(N3CCC(C(=O)Nc4ccc(C#N)cc4)CC3)c2c1C > 30 µM
Cc1nc2sc3c(c2c(=O)o1)CC(C)(C)OC3 > 30 µM
COc1ccc(C(=O)c2ccccc2Cl)cc1 > 30 µM
CCCCOC(=O)Nc1nnc(COc2ccccc2)s1 > 30 µM
O=C(N/N=C/c1cccnc1)c1cc2c(ccc3ccccc32)o1 > 30 µM
O=C(Nc1ccccc1C(=O)N1CCOCC1)c1cccnc1 > 30 µM
c1cncc(-c2nc(NCC3COc4ccccc4O3)c3ccccc3n2)c1 (stereo not drawn) > 30 µM
N#Cc1c(NC(=O)CSc2n[nH]c(N)n2)oc(-c2ccccc2)c1-c1ccccc1 > 30 µM
O=[N+]([O-])c1cc(S(=O)(=O)c2ccc(N3CCCCC3)c([N+](=O)[O-])c2)ccc1N1CCCCC1 > 30 µM
COc1ccc(/C=C2\Oc3cc(OCC(=O)N4CC(O)C[C@H]4C(=O)O)ccc3C2=O)c(OC)c1OC (stereo partly drawn) > 30 µM
COc1ccc(/C=C/c2nc(N)nc(-c3ccccc3O)n2)cc1 > 30 µM
COCCOC(=O)c1[nH]c2c(c1C)C(=O)CC(c1cc(OC)c(OC)c(OC)c1)C2 (stereo not drawn) > 30 µM
N#CC1=C2SCN(Cc3ccco3)CN2C(=O)CC1c1c(F)cccc1Cl (stereo not drawn) > 30 µM
CCN1CCN(c2nc(Nc3cccc(OC)c3)nc(N)c2[N+](=O)[O-])CC1 > 30 µM
COc1ccc(OC)c(/C=C2\Oc3cc(OCC(=O)N4CCC[C@H]4C(=O)O)ccc3C2=O)c1 > 30 µM
COC1(OC)N=C(N)C2(C#N)C(c3ccc4c(c3)OCO4)C12C#N (stereo not drawn) > 30 µM
CCOC(=O)/C(C#N)=C/c1cn(CCC(=O)O)nc1-c1cccc(Br)c1 > 30 µM
COCCNC(=O)c1ccc(Cn2c(=S)[nH]c3cc4c(cc3c2=O)OCO4)cc1 > 30 µM
O=C(c1ccco1)N(Cc1cccc([N+](=O)[O-])c1)c1ccc(Br)cc1 > 30 µM
Cc1nc2c(C)cccn2c1/C(O)=C1\C(=O)C(=O)N(CCN2CCOCC2)C1c1cccs1 (stereo not drawn) > 30 µM
Cc1ccnc(NC(=O)Cn2c(=O)oc3cc(S(=O)(=O)N4CCCC4)ccc32)c1 > 30 µM
C=CCNc1nc(N)c(C(=O)Nc2cc(C)on2)s1 > 30 µM
O=c1cc(-c2ccsc2)oc2ccccc12 > 30 µM
CCOC(=O)c1[nH]c2c(c1C)C(=O)CC(c1ccc(OC)c(OC)c1)C2 (stereo not drawn) > 30 µM
CCOc1ccc2ccccc2c1/C=N/n1cncn1 > 30 µM
NCCNc1ccc([N+](=O)[O-])c(NC2CC2)c1 > 30 µM
CN(C)c1ccc(/C=N/NC(=O)c2ccccc2Cl)cc1 > 30 µM
COc1ccc(Nc2sc(C(=O)c3ccc(Cl)cc3)c(N)c2C(=O)Nc2ccccc2OC)cc1 > 30 µM
Cc1cccc2c(N=Nc3ccccc3)c(O)[nH]c12 > 30 µM
Cc1ccc(C)c(N2CC(C(=O)Nc3nccs3)CC2=O)c1 (stereo not drawn) > 30 µM
CCCCc1ccc(NC(=O)N[C@H](C(=O)O)C(C)CC)cc1 (stereo partly drawn) > 30 µM
CCn1c2ccccc2c2nnc(SCC(N)=O)nc21 > 30 µM
NC(=O)c1ccsc1NC(=O)C1CC1 > 30 µM
CCNc1cc(N2CCCC2)ccc1[N+](=O)[O-] > 30 µM
N#CC1=C(SCc2ccccc2)NC(=O)CC1c1ccco1 (stereo not drawn) > 30 µM
O=C(O)COc1c(Cl)cc(/C=C2/NC(=O)NC2=O)cc1Br > 30 µM
CCN1CCN(c2nc(Nc3cccc(F)c3)nc(N)c2[N+](=O)[O-])CC1 > 30 µM
Cc1nc(N2CCOCC2)nc(N2CCCCC2)c1[N+](=O)[O-] > 30 µM
Cc1cccc(C(=O)O/N=C(\N)c2cccc([N+](=O)[O-])c2)c1 > 30 µM
Nc1nonc1-n1nnc(C(=O)N/N=C/c2ccccc2Cl)c1-c1ccccc1 > 30 µM
COc1ccccc1CC(=O)N1CCOCC1 > 30 µM
O=C(c1ccc2c3n(nc2c1)-c1ccc(Cl)cc1CO3)N1CCOCC1 > 30 µM
Cc1cccc(NC(=O)CSCc2nc3c(nnn3Cc3ccc(F)cc3)c(=O)[nH]2)c1C > 30 µM
CCOC(=O)c1cnc2c(C)cc(Cl)cc2c1N1CCN(C)CC1 > 30 µM
Cc1cccc(C)c1OCC(O)CNC(C)c1ccccc1 (stereo not drawn) > 30 µM
CC(C)c1c(C(=O)N/N=C/c2ccncc2)nnn1-c1nonc1N > 30 µM
O=C(CCN1CCOCC1)Nc1cccc(Br)c1 > 30 µM
CN(c1nc2nonc2nc1NC1CC1)C1CCOC1 (stereo not drawn) > 30 µM
Oc1ccc(-c2csc(Nc3ccccn3)n2)c(O)c1 > 30 µM
Nc1nc(-c2ccccc2)nc(-c2ccccc2O)n1 > 30 µM
CCCC1=C(C(=O)OCC)C(c2ccc(N(C)C)cc2)n2ncnc2N1 (stereo not drawn) > 30 µM
CCc1cc(C(=O)c2ccc(OC)cc2)c(NC(=O)COCC(=O)O)s1 > 30 µM
CCCNC(=O)NC(C(=O)OC)C12CC3CC(CC(C3)C1)C2 (stereo not drawn) > 30 µM
CCC/C(=N/NC(=O)c1nnn(-c2nonc2N)c1CN1CCCCC1)c1ccccc1 > 30 µM
